In the library only some 2.3% were active in any assay of this set; here they are far more common.
Bcl-xL primary: inhibitors of human Bcl-xL. AID 2129. GST-Bcl-xL / FITC-Bim BH3 peptide fluorescence polarization. hit rate 0.7% among 320,000. Q07817. inhibition, % at 10.9 µM;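 active = inhibition above the mean of all tested compounds plus 3 SD, cutoff set per campaign, cut at about 30% in these data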;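 also: 0% = DMSO wells and 100% = unlabeled Bim-BH3 peptide competitor; inhibitors lower millipolarization by displacing the labeled peptide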
Target sequence (Q07817 whole entry, looked up): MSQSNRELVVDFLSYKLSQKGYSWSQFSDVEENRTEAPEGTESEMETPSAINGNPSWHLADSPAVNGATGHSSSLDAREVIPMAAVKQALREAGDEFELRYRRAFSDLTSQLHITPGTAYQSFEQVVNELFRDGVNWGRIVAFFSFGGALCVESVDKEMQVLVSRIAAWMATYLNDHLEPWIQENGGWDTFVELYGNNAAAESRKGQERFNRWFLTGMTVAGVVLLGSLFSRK
Mcl1-Noxa inh: disrupts binding of human Mcl-1 to Noxa peptide; TR-FRET Mcl-1/Noxa peptide binding, 2 h; inhibition, % at 21.7 µM; Q07820; hit rate 1.5% among 220,000;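 active = compounds that cut the protein-peptide binding signal by more than 50% relative to plate controls in a single-dose test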;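 also: His-tagged Mcl-1 with rhodamine Noxa BH3 peptide and terbium anti-His antibody; 0% = Mcl-1 plus Noxa peptide wells and 100% = peptide-only wells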
Mcl-1 Bim block: disrupts Bim peptide binding to human Mcl-1 | hit rate 0.1% among 190,000 | Bead-based flow cytometry, Bim peptide-Mcl-1 binding | Q07820 | inhibition, % at 10 µM | AID 1009; in the data active = inhibition above about 40%;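 also: 0% = no compound tracer wells and 100% = peptide blocker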
Mcl1-Bid inh: disrupts binding of human Mcl-1 to Bid peptide | Q07820 | TR-FRET Mcl-1/Bid-Dy647 peptide binding, 1536-well | inhibition, % at 21.7 µM | hit rate 0.97% among 220,000 | AID 1021;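 active = compounds that cut the binding signal by more than half at the single screening dose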;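 also: His-tagged Mcl-1 with europium anti-His antibody binding Bid BH3 peptide; 0% = Mcl-1 plus peptide wells and 100% = peptide-only wells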
MCL1 BIM primary: disrupts human MCL1 binding to BIM-BH3 peptide | Q07820 | GST-MCL1 / FITC-Bim-BH3 fluorescence polarization | inhibition, % at 10.9 µM | hit rate 0.68% among 320,000 | AID 2057;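 active = inhibition above the mean inhibition of all tested compounds plus 3 SD, set per campaign, cut at about 40% in these data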;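 also: 0% = DMSO wells and 100% = unlabeled Bim-BH3 peptide control; higher means more loss of mP so more displacement of Bim peptide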
GLD-1 RNA inh: GLD-1-TGE RNA interaction inhibition (C. elegans); purified GLD-1 + fluorescein TGE RNA, fluorescence polarization; inhibition, % at 5.96 µM; hit rate 0.44% among 320,000; AID 2280;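 active = percent inhibition above a per-plate cutoff, the plate mean of test compounds plus 3 SD, cut at about 30% in these data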;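 also: 0% = DMSO wells with GLD-1 and probe and 100% = wells lacking GLD-1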
Target sequence (Q17339 whole entry, looked up): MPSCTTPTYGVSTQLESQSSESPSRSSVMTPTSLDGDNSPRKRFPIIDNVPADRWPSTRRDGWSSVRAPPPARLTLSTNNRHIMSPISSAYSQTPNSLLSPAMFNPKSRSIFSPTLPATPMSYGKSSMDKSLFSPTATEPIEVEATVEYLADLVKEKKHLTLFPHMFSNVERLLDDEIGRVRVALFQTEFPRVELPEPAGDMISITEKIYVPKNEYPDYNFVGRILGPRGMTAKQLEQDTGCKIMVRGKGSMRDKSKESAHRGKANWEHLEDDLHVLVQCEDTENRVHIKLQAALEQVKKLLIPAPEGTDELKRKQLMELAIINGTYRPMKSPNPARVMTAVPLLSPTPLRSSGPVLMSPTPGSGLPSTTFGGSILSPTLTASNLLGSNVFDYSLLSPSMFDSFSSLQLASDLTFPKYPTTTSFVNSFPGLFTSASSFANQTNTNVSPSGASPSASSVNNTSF
* marks the source's active call; other numbers are inactive results.

What do the screens show for `Cc1cc(C)cc(C(=O)NCCCN2CCOCC2)c1`?
Bcl-xL primary: 1; MCL1 BIM primary: 6; GLD-1 RNA inh: 4

Results for CC(C)(C)CC(C)(C)NC(=S)NC1CCN(Cc2ccccc2)CC1 ?
Bcl-xL primary: 1; Mcl1-Noxa inh: -3; Mcl-1 Bim block: -3; Mcl1-Bid inh: 92*; MCL1 BIM primary: 7; GLD-1 RNA inh: -5

How did O=C(O)CS(=O)(=O)CC(=O)O do in these assays?
Bcl-xL primary: 6; Mcl1-Noxa inh: 23; Mcl-1 Bim block: -3; Mcl1-Bid inh: 58*; MCL1 BIM primary: -3; GLD-1 RNA inh: -3

How did NC(=S)n1[nH]c(-c2ccc([N+](=O)[O-])cc2)c(N=Nc2ccc(O)cc2)c1=O do in these assays?
Bcl-xL primary: 10; Mcl1-Noxa inh: 73*; Mcl-1 Bim block: -1; Mcl1-Bid inh: 65*; MCL1 BIM primary: 9; GLD-1 RNA inh: -3

How did NC(=O)c1c(NC(=O)C2c3ccccc3Oc3ccccc32)sc2c1CCCCC2 do in these assays?
Bcl-xL primary: 1; Mcl1-Noxa inh: 68*; Mcl-1 Bim block: -1; Mcl1-Bid inh: -52; MCL1 BIM primary: -22; GLD-1 RNA inh: -14

What do the screens show for `CC1(C)CCCN(C(=O)c2coc(=O)c(Br)c2)C1`?
Mcl1-Noxa inh: 79*; Mcl-1 Bim block: 0; Mcl1-Bid inh: -25

Results for O=C(NCc1cccnc1)/C(=C\c1ccc(-c2ccc(Br)cc2)o1)S(=O)(=O)c1ccccc1 ?
Bcl-xL primary: 2; Mcl1-Noxa inh: 39; Mcl-1 Bim block: 4; Mcl1-Bid inh: 52*; MCL1 BIM primary: 2; GLD-1 RNA inh: -6

Results for CC(=O)c1ccc(OCC(=O)NC(=O)NC2CCCCC2)cc1 ?
Bcl-xL primary: 4; MCL1 BIM primary: -1; GLD-1 RNA inh: 11

How did CC1=C/C(=C(/c2ccc(O)c(C)c2)c2ccccc2S(=O)(=O)O)C=CC1=O do in these assays?
Bcl-xL primary: 12; MCL1 BIM primary: 6; GLD-1 RNA inh: 6

How did Cc1cc(C(=O)CCC(=O)NC(C)c2ccc(S(N)(=O)=O)cc2)c(C)s1 (stereo not drawn) do in these assays?
Bcl-xL primary: -5; MCL1 BIM primary: -2; GLD-1 RNA inh: 1

How did Cn1cc([N+](=O)[O-])c(C(=O)NC2CCCCCCC2)n1 do in these assays?
Bcl-xL primary: 2; MCL1 BIM primary: -3; GLD-1 RNA inh: 5

What do the screens show for `O=C(C1CCC(=O)N(C2CC2)C1)N(CCO)Cc1ccccc1` (stereo not drawn)?
Bcl-xL primary: 5; MCL1 BIM primary: -10; GLD-1 RNA inh: -3

How did Cc1cc(/C=C2\SC(=S)NC2=O)c(C)n1-c1cccc(O)c1 do in these assays?
Bcl-xL primary: -42; Mcl1-Noxa inh: 53*; Mcl1-Bid inh: -41; MCL1 BIM primary: -79; GLD-1 RNA inh: -70

How did O=C(NNC(=O)c1ccco1)c1cccc(Br)c1 do in these assays?
Bcl-xL primary: 3; MCL1 BIM primary: 10; GLD-1 RNA inh: -5

Results for O=C(NCC(=O)N1CC=C(c2ccccc2)CC1)c1ccco1 ?
Bcl-xL primary: 12; MCL1 BIM primary: -1; GLD-1 RNA inh: 6

What do the screens show for `Cc1n[nH]c(=S)n(NC(=O)/C=C/C(=O)Nn2c(=S)[nH]nc(C)c2=O)c1=O`?
Mcl1-Noxa inh: 87*; Mcl-1 Bim block: -3; Mcl1-Bid inh: -43

Results for COc1ccc(C(CNC(=O)c2ccc(OC)c(S(=O)(=O)N3CCCC3)c2)N2CCCC2)cc1 (stereo not drawn) ?
Bcl-xL primary: -3; MCL1 BIM primary: -7; GLD-1 RNA inh: -11

How did COc1ccc(/C=N/NC(=O)CCOc2ccccc2C)cc1OC do in these assays?
Bcl-xL primary: 0; Mcl1-Noxa inh: 5; Mcl-1 Bim block: -5; Mcl1-Bid inh: -20; MCL1 BIM primary: 5; GLD-1 RNA inh: -3

What do the screens show for `COc1ccc2[nH]c3nc(SCC(=O)NNC(=O)c4ccc(OC)c(OC)c4)nnc3c2c1`?
Bcl-xL primary: 3; Mcl1-Noxa inh: -7; Mcl-1 Bim block: 0; Mcl1-Bid inh: -16; MCL1 BIM primary: 14; GLD-1 RNA inh: 0

How did O=C(Nc1sc2c(c1C(=O)NCC(O)CO)CCCC2)c1ccccc1 (stereo not drawn) do in these assays?
Bcl-xL primary: 5; MCL1 BIM primary: 9; GLD-1 RNA inh: 4

Results for Cn1c(NC(=O)c2ccccc2C(F)(F)F)cc(=O)n(C)c1=O ?
Bcl-xL primary: 3; Mcl1-Noxa inh: 1; Mcl-1 Bim block: 2; Mcl1-Bid inh: 0; MCL1 BIM primary: 1; GLD-1 RNA inh: 162*

How did COc1cccc(N2CCN(CC(=O)NC(=O)NCc3ccco3)CC2)c1 do in these assays?
Bcl-xL primary: 6; Mcl1-Noxa inh: 62*; Mcl-1 Bim block: 1; Mcl1-Bid inh: -50; MCL1 BIM primary: 30; GLD-1 RNA inh: 2

Results for CCOc1ccc(CN2CCN(S(=O)(=O)c3ccc(NC(C)=O)cc3)CC2)cc1OC ?
Bcl-xL primary: 1; Mcl1-Noxa inh: 5; Mcl-1 Bim block: -3; Mcl1-Bid inh: 52*; MCL1 BIM primary: 8; GLD-1 RNA inh: -4

How did COC(=O)N/N=C/c1cc(N=Nc2ccccc2Cl)ccc1O do in these assays?
Bcl-xL primary: -2; Mcl1-Noxa inh: 88*; Mcl1-Bid inh: 7; MCL1 BIM primary: 2; GLD-1 RNA inh: 1

What do the screens show for `Cc1ccc(N(CC(=O)NC2CC2)S(=O)(=O)c2ccccc2)c(C)c1`?
Bcl-xL primary: -12; MCL1 BIM primary: -11; GLD-1 RNA inh: -4

What do the screens show for `Cc1cc(C)cc(NC2=CC(=O)CC(c3ccco3)C2)c1` (stereo not drawn)?
Bcl-xL primary: 1; Mcl1-Noxa inh: -1; Mcl-1 Bim block: -4; Mcl1-Bid inh: -31; MCL1 BIM primary: 0; GLD-1 RNA inh: 10

How did CCOc1ccc(NC(=O)Nc2ccc(Cc3ccncc3)cc2)cc1 do in these assays?
Bcl-xL primary: 36*; Mcl1-Noxa inh: -1; Mcl1-Bid inh: 0; MCL1 BIM primary: 29; GLD-1 RNA inh: 6

How did Cc1csc(NC(=O)[C@@H]2CCCN2C(=O)c2cccs2)n1 do in these assays?
Bcl-xL primary: 9; Mcl1-Noxa inh: 23; Mcl-1 Bim block: -1; Mcl1-Bid inh: -14; MCL1 BIM primary: 1; GLD-1 RNA inh: 2

Results for CCOC(=O)c1c2ccc(OCC(=O)N/N=C/c3ccc(C)cc3)cc2n2ccccc12 ?
Bcl-xL primary: 8; Mcl1-Noxa inh: 41; Mcl-1 Bim block: 0; Mcl1-Bid inh: 73*; MCL1 BIM primary: 4; GLD-1 RNA inh: 5

How did COc1ccccc1C(=O)NCCC(=O)Nc1cccc(S(=O)(=O)N2CCCC2)c1 do in these assays?
Bcl-xL primary: -6; MCL1 BIM primary: -12; GLD-1 RNA inh: 6
